Measurements: PubChem BioAssay (Tox21)
Inconclusive results are not listed. Unmarked numbers belong to inactive results. Activity calls are given as the source filed them. The call rests on the fitted dose curve; in most records, active means well fitted inhibition curve with a large enough effect in the signal ratio in the repeat runs (not every such curve was filed as active); inconclusive means weak or mixed curves, or effect the other way; inactive means no such curve, though single readings can be large or run the other way; the % refers to the signal ratio.
On the % scale 0 is the no-effect control and ±100 the full control effect; potency means the concentration at half of the fitted maximal effect.

The molecules below were run against Bile acid receptor (Homo sapiens) (UniProt Q96RI1) (assay: qHTS assay to identify small molecule antagonists of the farnesoid-X-receptor (FXR) signaling pathway (AID 743217)). Details: HEK293T FXR-UAS-bla, beta-lactamase ratio, CDCA-stimulated, 16 h; series mostly up to 62.6 µM; activity change, negative = inhibition: at the top concentration.
Sequence of Bile acid receptor (Homo sapiens) (Q96RI1 whole entry, looked up): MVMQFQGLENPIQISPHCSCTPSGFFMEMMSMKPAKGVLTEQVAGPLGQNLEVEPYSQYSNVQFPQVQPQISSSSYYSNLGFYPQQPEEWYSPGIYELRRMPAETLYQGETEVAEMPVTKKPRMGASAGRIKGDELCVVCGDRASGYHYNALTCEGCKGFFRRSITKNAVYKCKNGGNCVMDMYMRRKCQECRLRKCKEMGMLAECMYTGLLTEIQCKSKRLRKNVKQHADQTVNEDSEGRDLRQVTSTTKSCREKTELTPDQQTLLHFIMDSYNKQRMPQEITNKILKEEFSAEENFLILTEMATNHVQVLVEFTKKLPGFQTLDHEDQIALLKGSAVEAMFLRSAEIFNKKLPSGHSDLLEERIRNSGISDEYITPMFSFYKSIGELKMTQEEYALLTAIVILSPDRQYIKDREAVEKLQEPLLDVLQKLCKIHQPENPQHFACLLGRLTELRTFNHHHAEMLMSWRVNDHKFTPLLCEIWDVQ
Excerpt: U.S. Tox21 Program National Center for Advancing Translational Sciences [NCATS] NIH Chemical Genomics Center [NCGC] U.S. Environmental Protection Agency [EPA] National Institutes of Environmental Health Sciences [NIEHS] National Toxicology Program [NTP] U.S. Food and Drug Administration [FDA] Tox21 Assay Overview: The farnesoid-X-receptor (FXR), a nuclear hormone receptor, is highly expressed in liver, intestine, kidney and adrenal cortex. Natural ligands of FXR are the bile acids (Cholic acid, Chenodeoxy cholic acid etc). FXR is an important regulator of diverse metabolic pathways, including the bile acid homeostasis, lipid and glucose metabolisms. FXR regulates the expression of target genes by binding either as a monomer or as a heterodimer with the retinoid X receptor (RXR). Numerous studies have reported that FXR exerts protective function during cholestasis, diabetes, liver regeneration, and cancer. To identify compounds that inhibit FXR signaling, GeneBLAzer FXR-UAS-bla HEK 293T cell line (Invitrogen, Carlsbad, CA) containing a beta-lactamase reporter gene under the control of a UAS response element was used to screen the Tox21 10K compound library.
Tox21 Assay Protocol Summary: FXR-bla cells were dispensed at 5000 cells/5uL/well in 1536-well black wall/clear bottom plates using a Multidrop Combi (Thermo Fisher Scientific, Waltham, MA) dispenser. After the assay plates were incubated at 37C and 5% CO2 for 5 h, 23 nL of compounds dissolved in DMSO, positive controls or DMSO only was transferred to the assay plate by a Pintool station (Kalypsys, San Diego, CA), followed by addition of 1 uL Chenodeoxycholic acid (50 uM, final concentration in the wells). The assay plates were incubated at 37C for 16 h. After 1 uL of LiveBLAzerTM B/G FRET substrate was added using a Bioraptr Flying Reagent Dispenser (FRD) workstation (Beckman Coulter, Indianapolis, IN), the plates were incubated at room temperature for 2 h, and fluorescence intensity was measured by an Envision plate reader (PerkinElmer, Shelton, CT).
With `Cc1ccc(C(C)C)cc2c(C)ccc1-2` the “activity change, negative = inhibition” value was 8.96%. With `CCCCC(CC)CN1CN(CC(CC)CCCC)CC(C)(N)C1` (stereo not given) the “activity change, negative = inhibition” value was 4.35%. `[Cl][Pt-2]([Cl])([Cl])[Cl]` was tested, and the “activity change, negative = inhibition” value was -0.111% [at 81.1 µM]. With `CCC(COC(=O)CCS)(COC(=O)CCS)COC(=O)CCS` the “activity change, negative = inhibition” value was -2.72%. For `O=C(/C=C/c1ccc(O)c(O)c1)O[C@@H](C(=O)O)[C@@H](OC(=O)/C=C/c1ccc(O)c(O)c1)C(=O)O`, the “activity change, negative = inhibition” value was -1.94%. `CCCCCC/C=C\CCCCCCCC(=O)O` was tested, and the “activity change, negative = inhibition” value was -13.4%. `COc1cc(S(=O)(=O)O)c(C)cc1N=Nc1c(O)ccc2cc(S(=O)(=O)O)ccc12` was tested, and the “activity change, negative = inhibition” value was -1.23%. In the case of `O=C(/C=C/c1ccccc1)OC/C=C/c1ccccc1`, the “activity change, negative = inhibition” value is reported as 2.4%. `OC[C@H]1O[C@H](O[C@H]2O[C@H](CO)[C@@H](O)[C@H](O)[C@H]2O)[C@H](O)[C@@H](O)[C@@H]1O` was tested, and the “activity change, negative = inhibition” value was 3.77% [at 81.1 µM]. In the case of `CCCC[P+](C)(CCCC)CCCC`, the “activity change, negative = inhibition” value is reported as -8.3% [at 81.1 µM]. For `C#Cc1ccc(-c2ccccc2F)cc1`, the “activity change, negative = inhibition” value was 8.68%. In the case of `Cc1ccc(C)cc1`, the “activity change, negative = inhibition” value is reported as -2.08%. With `CCCCCCCCCCCCOC(=O)c1ccc(O)cc1` the Potency was 44 µM (active). With `Fc1ccc(C(c2ccc(F)cc2)N2CCNCC2)cc1` the Potency was 29.8 µM (active). `COC(C)=O` was tested, and the “activity change, negative = inhibition” value was -4.05% [at 81.1 µM]. With `Nc1nc2c(ncn2COCCO)c(=O)[nH]1` the “activity change, negative = inhibition” value was -6.31%. With `Cl[Si](Cl)(c1ccccc1)c1ccccc1` the “activity change, negative = inhibition” value was -5.86% [at 81.1 µM]. `CN(C)Cc1ccccc1O` was tested, and the “activity change, negative = inhibition” value was 6.49%. For `CN1CCN(Cc2cc(-c3ccc4[nH]c(=O)oc4c3)co2)[C@@H](c2ccc(F)cc2)C1`, the “activity change, negative = inhibition” value was -7.19%. With `CC[C@H](C)COC(=O)/C=C/c1ccc(N=Cc2ccc(OC)cc2)cc1` the “activity change, negative = inhibition” value was -0.0113%. For `CCN(CC)C(=O)c1cc(S(=O)(=O)Cc2ccccc2)c(N2CCC(c3ccccc3)CC2)cc1N(CC)CCN(C)C`, the “activity change, negative = inhibition” value was -3.93% [at 29.1 µM]. For `CC(C)(C)C1CCC(=O)CC1`, the “activity change, negative = inhibition” value was -21.6%. `CCCNCCC` was tested, and the “activity change, negative = inhibition” value was 10.5% [at 81.1 µM]. In the case of `OC12N=C(c3ccccc3)SC1Cc1cc(Cl)ccc12` (stereo not given), the “activity change, negative = inhibition” value is reported as 5.15%. With `CCN(CC)c1ccc2c(-c3ccc(S(=O)(=O)O)cc3S(=O)(=O)[O-])c3ccc(=[N+](CC)CC)cc-3oc2c1` the “activity change, negative = inhibition” value was 1.12% [at 81.1 µM]. For `Cc1cc(-n2nc3ccc(Cl)cc3n2)c(O)c(C(C)(C)C)c1`, the “activity change, negative = inhibition” value was -0.992%. In the case of `C[C@@H](O)[C@H](N)C(=O)O`, the “activity change, negative = inhibition” value is reported as -0.791% [at 29.1 µM]. `C/C=C/C=C/COC(=O)C(C)C` was tested, and the “activity change, negative = inhibition” value was 0.31%. For `CN(C)c1ccc(C(=C2C=CC(=[N+](C)C)C=C2)c2ccc(N(C)C)cc2)cc1`, the Potency was 16.8 µM (active). For `COC(=O)c1ccccc1OC`, the “activity change, negative = inhibition” value was -7.29%. In the case of `C=C(C)C(=O)OCCCCCCCCCC`, the “activity change, negative = inhibition” value is reported as 4.71% [at 81.1 µM]. For `Cc1ccc(O)c(N)c1`, the “activity change, negative = inhibition” value was 17.1%. With `CCCCC(CC)COC(=O)CCCCC(=O)OCc1ccccc1` (stereo not given) the “activity change, negative = inhibition” value was -2.54%. `Nc1ccc(C(=O)O)c(O)c1` was tested, and the “activity change, negative = inhibition” value was 7.52%. With `c1cnccn1` the “activity change, negative = inhibition” value was -6.85% [at 81.1 µM]. In the case of `CCn1c2ccccc2c2cc([N+](=O)[O-])ccc21`, the “activity change, negative = inhibition” value is reported as -2.05%. For `Cc1ccc(N/N=c2\c(=O)cc/c(=N\Nc3ccc(S(=O)(=O)O)cc3)c2=O)c(C)c1`, the “activity change, negative = inhibition” value was -3.47%. For `Cc1cc(C(C)(C)C)c(O)c(C)c1Cn1c(=O)n(Cc2c(C)cc(C(C)(C)C)c(O)c2C)c(=O)n(Cc2c(C)cc(C(C)(C)C)c(O)c2C)c1=O`, the Potency was 19.5 µM (active). In the case of `COC(=O)c1ccccc1C`, the “activity change, negative = inhibition” value is reported as 0.092%. With `O=C1NC(=O)[C@@H]2CC=CC[C@H]12` the “activity change, negative = inhibition” value was -20.2%.
